The results in this text go back to PubChem BioAssay AID1259422 (The Scripps Research Institute Molecular Screening Center, 2018).

Values joined by “and” are separate entries in the source; they are usually repeats but may differ in a detail not shown here. Equal entries are not always repeated. In all, about 640,000 compounds went through this assay and about 9,300 (1.5%) were called active. The full list was thinned out, with actives kept by preference. A number with no mark means an inactive call. Rule as the data show it: active = inhibition above about 32%; inactive = the rest.

The assay is described as follows: TEAD-YAP interaction inhibition, primary screen, TEAD-YAP interaction inhibitor project, luminescence, HEK-TIYL cells (AID 1259422).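 Also: 0% = median of test compound wells and 100% = reference inhibitor wells.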 The settings on record: TEAD-Gal4/YAP UAS-luciferase luminescence, at 9.12 µM, hits give high values.
Regarding `CCCOC(=O)C1=C(C)N(C)C(=O)NC1c1cc(Br)c(O)c(OC)c1` (stereo not drawn), the inhibition is 3.09%.

Take `Cc1cc2nn(-c3ccccc3)nc2cc1NC(=S)NC(=O)c1oc2ccccc2c1C`: the inhibition was 7.4%.

Take `COc1ccc(C(=O)N/C(=C/c2ccc(Cl)cc2)C(N)=O)cc1`: the inhibition is -2.4%.

For the compound `Cc1cc(C)c(/C=C/c2cc(C(F)(F)F)[nH]c(=O)n2)cc1C`, the inhibition was -9.26%.

With `CC(Cl)/C(O)=C(\C#N)c1nc2ccccc2[nH]1` (stereo not drawn), the inhibition is -6.03%.

With `Cc1cc(OC2CCN(C(=O)c3ccc4[nH]ncc4c3)CC2)ncc1Cl`, the inhibition was 6.71%.

As to `CCCCOc1ccc(NC(=O)C(C)Oc2ccc(OC)cc2)cc1` (stereo not drawn), the inhibition is 7.98%.

For `Cc1ccc2oc(=O)c3cnn(CC(=O)N4CCN(c5ccccn5)CC4)c3c2c1`, the inhibition is 1.66%.

Take `COC(=O)c1c(C)oc2ccc(NS(=O)(=O)c3cccc4cccnc34)cc12`: the inhibition was 28.9%.

As for `Cc1c(Cl)cccc1N1C(=O)C2C3CCC(C3)C2C1=O` (stereo not drawn), the inhibition was 3.02%.

For the compound `O=C(NCc1ccccc1)C1CC12CCN(C(=O)Cc1ccsc1)CC2` (stereo not drawn), the inhibition is -4.7%.

As for `Cc1ccc(S(=O)(=O)NC(C)Cc2cccs2)cc1` (stereo not drawn), the inhibition is 5.37%.

`Cc1cc(CNC(=O)c2cc(COc3ccc4ncccc4c3)on2)nn1C`: the inhibition was 12.1%.

In the case of `O=C(CNS(=O)(=O)c1cccc2nonc12)NCc1ccccc1`, the inhibition is 8.04%.

As to `COc1cccc(NC(=O)Cn2c(=O)c(C(F)(F)F)nc3ccccc32)c1`, the inhibition was 5.63%.

`Cc1cccc(NC(=O)c2sc3nc4c(cc3c2N)CCC4)c1C`: the inhibition was 36.1% (active).

On to `CCOC(=O)C1CCN(Cc2cccc([N+](=O)[O-])c2)CC1`, for which the inhibition was -8.78%.

On to `O=c1c(C=Nc2ccc(Cl)cc2)c(Nc2ccccc2)nc2ccccn12`, for which the inhibition was -17.1%.

As for `CC(C)=NOC(=O)CCS(=O)(=O)c1nc(-c2cccs2)cc(C(F)(F)F)n1`, the inhibition is -33.7%.

As to `O=C1CCCC2=C1C(c1ccccc1[N+](=O)[O-])C1=C(CCCC1=O)O2`, the inhibition is -1.3%.

Turning to `O=C(NCCc1ccccc1)c1ccc(OC2CCN(C(=O)C3CCCO3)CC2)cc1` (stereo not drawn), the inhibition was 40.4% (active).

Turning to `C=CC(=O)Nc1ccc(OC)cc1OC`, the inhibition was 43.2% (active).

Turning to `Cc1c(SC(F)(F)C(F)C(F)(F)F)c(=O)n(-c2ccccc2)n1C` (stereo not drawn), the inhibition was 18.8%.

On to `O=c1oc2cc(Cl)ccc2n1C(c1ccccc1)(c1ccccc1)c1ccccc1`, for which the inhibition was -6.71%.

Take `COc1cccc(-c2nc3ccccc3c(=O)n2NC(=O)c2ccccc2C)c1`: the inhibition was 2.18%.

In the case of `COC(=O)COc1ccc(/C=C2/NC(=O)N(c3ccccc3)C2=O)cc1OC`, the inhibition was 11.3%.

On to `COc1ccc(-c2nc(NCCN3CCOCC3)c3ncn(-c4ccccc4)c3n2)cn1`, for which the inhibition is 59.2% (active).

Regarding `Cn1cc(S(=O)(=O)O)cc1-c1nc2ccccc2n1C`, the inhibition was 9.5%.

With `CCOc1ccc(C2C(C#N)=C(N)N(N(C)C)C3=C2C(=O)CC(c2ccccc2)C3)cc1` (stereo not drawn), the inhibition was 17.9%.

For the compound `Fc1ccccc1CSc1nc(NCC2CCCO2)c2ccccc2n1` (stereo not drawn), the inhibition was 0%.

Consider `CCOc1ccc(N(C)S(=O)(=O)c2ccc3[nH]cc(C(=O)NCc4cccnc4)c(=O)c3c2)cc1`, for which the inhibition was 3.1%.

Consider `CCc1ccccc1NC(=O)c1ccc(F)c(S(=O)(=O)NC2CCCCCC2)c1`, for which the inhibition is -8.09%.

Take `Nc1nc(N)c2ncn(C3OC(CO)C(O)C3O)c2n1` (stereo not drawn): the inhibition was -3.32%.

Turning to `N#Cc1ccccc1N=c1oc2ccccc2cc1-c1nc2ccccc2[nH]1`, the inhibition was -44.7%.

For the compound `CCn1c(N2CCC(C(=O)NCCc3ccc(O)cc3)CC2)nc2ccccc21`, the inhibition was 4.47%.

As for `COc1ccc(CCNC(=O)c2cc(-c3ccccc3OC)n[nH]2)cc1OC`, the inhibition is 2.42%.

Regarding `Cc1ccc(Nc2nc(-c3ccccc3Cl)nc3ccccc23)cc1Cl`, the inhibition is 9.51%.

In the case of `CCCC(=O)Nc1ccccc1NC(=O)Cc1ccccc1`, the inhibition is -1.49%.

`CCOCCOC(=O)C1=C(C)NC2=C(C(=O)CC(c3cccs3)C2)C1c1ccc(OC(C)=O)cc1` (stereo not drawn): the inhibition is 7.32%.

In the case of `O=C(c1cc(COc2ccc3ncccc3c2)on1)N1C[C@@H]2CCC[C@H]1C2`, the inhibition is 32.6% (active).

As to `O=C(NCc1ccc2c(c1)OCO2)c1cccnc1SCc1cccc(Br)c1`, the inhibition was 10.6%.

`O=[N+]([O-])c1ccc(-c2csc(=NCc3cccnc3)n2-c2ccccc2)cc1`: the inhibition is -0.76%.

For the compound `COCCNC(=O)/C(=C/c1cccc([N+](=O)[O-])c1)c1ccccc1`, the inhibition was -2.61%.

Consider `O=C1NC2(CCN(C(=O)c3cccc4cccnc34)CC2)Nc2ccc(Cl)cc21`, for which the inhibition is 77.2% (active).

With `O=C(N/N=C/c1ccc([N+](=O)[O-])o1)c1cc(Cl)ccc1O`, the inhibition is 2.15%.

Consider `COc1ccc(C2=CC(c3ccc(OC)c(OC)c3)n3ncnc3N2)cc1OC` (stereo not drawn), for which the inhibition is 3.8%.

In the case of `COc1ccc([N+](=O)[O-])cc1C1=N/C(=C/c2ccc(C(C)C)cc2)C(=O)O1`, the inhibition was 1.78%.

Regarding `CCCCSc1nc2sc3c(c2c(=O)n1-c1ccc(OC)cc1)CCCC3`, the inhibition is -1.35%.

As to `Cc1nc(NC(=O)/C=C/c2cccc([N+](=O)[O-])c2)sc1C(=O)N(C)C`, the inhibition is -12.3%.

With `COc1c(C)c2c(c(O)c1C/C=C(\C)CCC(=O)O)C(=O)OC2`, the inhibition was 39.5% (active) and 67.1% (active).

Regarding `COC(=O)c1sc(NC(=O)C2CCCCC2)c(C#N)c1C`, the inhibition is 1.29%.

With `c1cc(Nc2nc(Nc3ccc(N4CCOCC4)cc3)c3ncn(-c4ccsc4)c3n2)ccn1`, the inhibition was -4.11%.

On to `CCOc1ccccc1OCC(=O)NN`, for which the inhibition is 58.7% (active).

For the compound `Cc1c(Cl)cccc1NC(=O)c1cnn2c(C(F)(F)F)cc(-c3ccco3)nc12`, the inhibition is 0.28%.

In the case of `CCN(CC)C1CCN(C(=O)c2cc(COc3ccc4ncccc4c3)on2)C1` (stereo not drawn), the inhibition is 14.7%.

Take `COc1cc(C2C(C#N)=C(N)Oc3n[nH]c(-c4cc(OC)c(OC)c(OC)c4)c32)ccc1OC(=O)N1CCOCC1` (stereo not drawn): the inhibition was 12.5%.

For the compound `CN(C)c1nc(N)nc(CSc2ccccn2)n1`, the inhibition is -4.14%.

As to `Oc1ccc(O)c(/C=N/Nc2nnc3c(n2)[nH]c2ccccc23)c1`, the inhibition was 49% (active).

As to `Cc1cc(-n2c(C)cc(C(=O)COC(=O)c3cc(=O)[nH]c4ccccc34)c2C)no1`, the inhibition was -18.6%.

As for `COc1ccc(CCNc2nc(C)nc3sc(C)cc23)cc1OC`, the inhibition is 41.7% (active).

In the case of `Cn1nccc1C(=O)NC1CCCc2c1cnn2-c1ccc(F)cc1F` (stereo not drawn), the inhibition is 55.8% (active).

Take `Nc1nc2c(s1)CCc1c-2no[n+]1[O-]`: the inhibition was 12.3%.

On to `CC1=CCC(C(=O)O)C(C(=O)Nc2nc3ccc(C)cc3s2)C1` (stereo not drawn), for which the inhibition is -1.36%.

`Cc1ccc(S(=O)(=O)N2CCCCC2CCNC(=O)C(=O)NCCO)cc1` (stereo not drawn): the inhibition was -1.73%.

In the case of `COC(=O)c1ccc(CSc2cc(N3CCN(c4ccccc4F)CC3)ncn2)o1`, the inhibition was -17.6%.

Regarding `Cc1csc(C(C#N)C(=O)COC(=O)c2sc3cc(F)ccc3c2Cl)n1` (stereo not drawn), the inhibition was -0.66%.

With `C=CCSc1nnc2c3ccccc3n(CCc3ccccc3)c2n1`, the inhibition was 41.4% (active).

For the compound `Cc1ccc2nc(-c3ccc(Br)cc3)cn2c1`, the inhibition is 75.2% (active).

Regarding `CCOc1ccccc1C1CC(=O)NC2=C1C(=O)CC(c1ccccc1Cl)C2` (stereo not drawn), the inhibition was 36.2% (active).

Consider `COC(=O)C1=C(C)NC2=C(C(=O)c3ccccc32)C1c1ccc(OC)cc1` (stereo not drawn), for which the inhibition was -0.11%.

Consider `COc1ccc(-c2nnc(SCC(=O)N(C)C)n2C)cc1`, for which the inhibition is 2.69%.

As for `COC(=O)/C=C1\Nc2ccccc2OC1=O`, the inhibition was -5.86%.

On to `Oc1ccc(-c2cnc3ccc(NC4CCOCC4)nn23)cc1`, for which the inhibition is -2.21%.

On to `COc1ccc(C2CC(=O)C3=C(C2)Nc2ccccc2NC3c2cccc(Cl)c2)cc1` (stereo not drawn), for which the inhibition was 1.54%.

Take `Cc1cc(=O)oc2c(/C=N\NC(=O)c3ccc(Br)cc3)c(O)ccc12`: the inhibition was 5.44%.

In the case of `COC(=O)c1nnn(CC(=O)Nc2ccc3c(c2)OCCO3)c1C(=O)OC`, the inhibition was 9.22%.

`N#Cc1c(NC(=O)c2cc([N+](=O)[O-])ccc2Cl)sc2c1CCC2`: the inhibition was 32.6% (active).

Take `COc1cc2nc(NCc3ccc4c(c3)OCO4)nc(N)c2cc1OC`: the inhibition was 8.22%.

Take `CS(=O)(=O)N(CC(O)Cn1c2ccccc2c2ccccc21)c1ccccc1I` (stereo not drawn): the inhibition is -12.3%.

For `CCOc1ccc(C(=O)O/N=C(\N)c2ccc(OC)cc2)cc1OCC`, the inhibition is -6.66%.

On to `COC(=O)C1=C(C)N(C)C(=O)/C1=C\c1cc(C)n(-c2ccc(Br)cc2)c1C`, for which the inhibition is -6.34%.

With `CC(=O)c1ccc(N2CCN(C(=O)Cn3ncc4c3-c3cc(C)ccc3OC4)CC2)cc1`, the inhibition is -3.87%.

`O=C(CN1C(=O)c2ccccc2S1(=O)=O)N1CCc2ccccc21`: the inhibition is 73.9% (active).

With `CC(C)C(=O)Nc1ccc(-c2nc3ccccc3o2)cc1`, the inhibition was 44.5% (active).

Turning to `COc1ccc(Nc2nc(C)nc3sc(C)cc23)c(OC)c1`, the inhibition was 46% (active).

As for `CCCCOc1ccc(NS(=O)(=O)c2cc(F)ccc2OC)cc1`, the inhibition is 1.6%.

As for `O=C(NC(Cc1c[nH]c2ccccc12)c1nnc2n1CCC2)c1ccccc1Cl` (stereo not drawn), the inhibition was 4.18%.

`CC1=C(C#N)C(c2ccccc2Br)C2=C(CC(c3ccccc3)CC2=O)N1` (stereo not drawn): the inhibition was 37.1% (active).

As usually defined, the inhibition is the change of the read-out against control, counted positive when it falls.
